HT1080NT lethal – kills 2HG-producing HT-1080-NT fibrosarcoma cells; HT-1080-NT fibrosarcoma viability, CellTiter-Glo ATP luminescence, 48 h; Potency, µM (highest dose often 46.1 µM), for the others: top-dose activity, negative = less viability, usual class: cytotoxic; actives 1.6% (n = 360,000); AID 686970;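 also: NT is the 2HG producing partner of a matched IDH1 knockdown line; 0% = DMSO-treated cells and -100% = media-only wells without cells; nearly all actives have a fitted effect of over 55% in size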
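750 cells/well, RPMI + 5% FBS; 2 h settle, compound pin-transfer, 48 h at 37 degrees C. CellTiter-Glo 10 min RT, luminescence. Normalized to DMSO and media-only wells.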
HT1080 IDH1KD tx – HT-1080 IDH1 knockdown cell toxicity (counter line); AID 686971; HT-1080 IDH1 knockdown viability, ATP luminescence, 48 h; Potency, µM (titrated, usually from 46.1 µM), without a hit: at the top dose activity, negative = toxicity, usual class: cytotoxic; actives 2% (n = 360,000);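 also: 0% = DMSO wells and -100% = cell-free medium wells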
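Using the IDH1-knockdown HT-1080 line run in the same batch and compound series as the NT line, viability after 48 h at 37 °C was determined by CellTiter-Glo luminescence and expressed as % activity.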
TGFb inhibitor – blocks TGF-b signaling; HepG2 CAGA-GFP TGF-b/SMAD3 reporter, GFP fluorescence, 18 h; TGF-beta stimulated, 500 pg/mL final; actives 1.2% (n = 410,000); Potency, µM (highest dose often 46.1 µM), for the others: top-dose activity, negative = inhibition, actives largely listed as inhibitors; also: % is scaled to controls: 0 for no effect and ±100 for the full control effect; nearly all actives have a fitted effect of over 65% in size
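First, reporter cells (HEPG2 CAGA-GFP) rested 2 h at 37 degrees C. Next, compounds were pinned in and TGF-beta added to 500 pg/mL final. After 18 h, GFP was imaged per cell and summed per well.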
S2 tox – reduces viability in counter-screen for ATXN expression inhibitors; S2 cells (HEK-293 line with an ATXN2-luciferase reporter) viability, CellTiter-Fluor protease fluorescence, 24 h; Potency, µM (highest dose often 56.7 µM), most hits filed as cytotoxic; actives 0.49% (n = 400,000); also: nearly all actives have a fitted effect of over 40% in size
ATXN2 expr inh – inhibitors of ATXN2 expression. actives 0.72% (n = 360,000). HEK-293 ATXN2-luciferase reporter, luminescence, 24 h. Potency, µM (series often up to 57 µM), without a hit: at the highest dose activity change, negative = inhibition, most hits filed as inhibitors; also: % is scaled to controls: 0 for no effect and ±100 for the full control effect; nearly all actives have a fitted effect of over 55% in size
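ATXN2-luciferase reporter cells (luciferase flanked by upstream and downstream ATXN2 gene portions) were treated 24 h at 37 °C with compounds at up to 57 uM. SteadyGlo luminescence gave expression; GF-AFC fluorescence gave viability.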
HepG2 tox-1 – HepG2 cytotoxicity, counter-screen for TGF-b inhibitors; HepG2 CAGA-GFP viability, ATP luminescence, 18 h; Potency, µM (top dose mostly 46.1 µM), inactives show at the top dose activity change, negative = cytotoxicity, hits mostly cytotoxic; actives 0.76% (n = 410,000); AID 588856
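CellTiter-Glo luminescence gave cytotoxicity after 18 hours at 37 degrees C. The cells were HepG2 CAGA-GFP in 1% FBS DMEM, stimulated with 500 pg/mL TGF-beta after compound addition. %Activity was normalised to no-cell wells (complete cell-killing) and DMSO (no toxicity), and curves were fitted and classified.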
TGFb CAGA inh – confirmation of TGF-b signaling inhibitors in HepG2 reporter cells; shares compounds with TGFb inhibitor; actives 63% (n = 1,600); HepG2 CAGA-GFP TGF-b reporter, GFP fluorescence, 18 h; cells stimulated with TGF-beta, 500 pg/mL; Potency, µM (series often up to 46.1 µM), without a hit: at the highest dose activity, negative = inhibition, usual class: inhibitors; also: % is scaled to controls: 0 for no effect and ±100 for the full control effect; nearly all actives have a fitted effect of over 65% in size
HepG2 tox-2 – HepG2 cytotoxicity, TGF-b inhibitor counterscreen. Potency, µM (highest dose often 46.1 µM), without a hit: at the top dose activity, negative = cytotoxicity, usual class: inhibitors. actives 27% (n = 1,600). shares compounds with TGFb inhibitor. HepG2 CAGA-GFP viability, ATP luminescence, 18 h; cells stimulated with TGF-beta, 500 pg/mL; also: % is scaled to controls: 0 for no effect and ±100 for the full control effect; nearly all actives have a fitted effect of over 70% in size
TGFb CCL64 inh – blocks TGF-b signaling in CCL64 reporter cells. Potency, µM (top dose mostly 46.1 µM), without a hit: at the top dose activity, negative = inhibition, usual class: inhibitors. shares compounds with TGFb inhibitor. AID 720536. CCL64 CAGA-GFP reporter, TGF-b stimulated, GFP fluorescence, 18 h. actives 41% (n = 1,600); also: nearly all actives have a fitted effect of over 65% in size
TGFb COP inh – TGF-b inhibition validated with COP promoter; Potency, µM (top dose mostly 46.1 µM), inactives show at the top dose activity, negative = inhibition, usual class: inhibitors; HepG2 COP-GFP TGF-b reporter, GFP fluorescence, 18 h; cells stimulated by added recombinant TGF-beta; actives 3% (n = 1,600); shares compounds with TGFb inhibitor; also: nearly all actives have a fitted effect of over 70% in size
* hit, by the source's call; i = inactive; ? = inconclusive; · = no result given; [ ] = remark or other dose. Sampled rows, rich in hits. Any-hit rate of the full collection: about 3.8%. Calls follow the shape of the dose curve; as a rule, active = well fitted curve in the direction sought with a large enough effect; inconclusive = small, poorly fitted or top-dose-only effect, or another doubt; inactive = no such curve, though single readings can be large; an effect the other way counts as inactive or inconclusive. Potency is read from the fitted curve at half-maximal effect.

SMILES	HT1080NT lethal	HT1080 IDH1KD tx	TGFb inhibitor	S2 tox	ATXN2 expr inh	HepG2 tox-1	TGFb CAGA inh	HepG2 tox-2	TGFb CCL64 inh	TGFb COP inh
CC(=O)c1ccc(NC(=O)c2cnc(N3CCCC3)nc2C)cc1	·	·	?	i	-17%	-3%	·	·	·	·
CC(Sc1nc(=O)cc(N)n1CCc1ccccc1)C(=O)Nc1ccccc1C#N (configuration not stated)	·	·	8%	i	0%	-18%	·	·	·	·
CCn1c(=O)c(C(=O)NCCc2ccccc2)c(O)c2ccccc21	-15%	-26%	-13%	i	-7%	-3%	·	·	·	·
COC(=O)c1cc(CNC(=O)c2cnsn2)cc(NC(=O)c2ccccc2OC)c1	·	·	·	i	·	·	·	·	·	·
Cc1ccccc1NC(=O)c1ccc(Nc2c([N+](=O)[O-])cc([N+](=O)[O-])c3ccccc23)cc1	-17%	-8%	?	i	-28%	-20%	?	-19%	2%	-1%
Cc1nc2ccc(NC(=S)N3CCN(c4ccccn4)CC3)cc2nc1C	0%	-3%	?	i	8%	6%	·	·	·	·
CCOc1cc2c(cc1O)C(=NOC)CC1C2CCC2(C)C(O)CCC12 (configuration not stated)	1.6µM*	1.5µM*	18µM*	i	11%	-17%	7.3µM*	-7%	7.3µM*	-2%
C=C(C(=O)c1ccccc1)C(CC(=O)c1ccccc1)c1ccccc1 (configuration not stated)	?	12µM*	13µM*	?	25µM*	4%	9.2µM*	10µM*	9.2µM*	-17%
CC[C@]12c3[nH]c4cc(-c5ccco5)ccc4c3CCN1C(=O)[C@@H](CC(=O)NC/C=C(\C)CCC=C(C)C)C[C@@H]2C(=O)N1CCN(C(=O)c2ccco2)CC1	-20%	?	10µM*	i	?	-20%	10µM*	-13%	13µM*	2%
C[n+]1c2n(c3ccccc31)N=C(c1ccc(-c3ccccc3)cc1)CS2	?	?	?	?	·	-5%	·	·	·	·
COc1ccc(N2CCc3c(C)nc4c(OC)cccc4c32)cc1	3.7µM*	3.3µM*	11µM*	?	-19%[11.3 µM]	-13%	15µM*	?	26µM*	16%
COc1ccc(CCNC(=O)CNS(=O)(=O)c2ccc(Cl)cc2)cc1	8%	3%	?	i	-3%	-7%	-5%	4%	2%	-16%
Cc1c(C(=O)OCC(C)C)[nH]c2c1C(=O)CC(c1ccco1)C2 (configuration not stated)	1.5µM*	1.2µM*	?	?	-20%	-31%	9.2µM*	1%	8.2µM*	-19%
CCc1nc2ccccc2c(C(=O)OCC(=O)Nc2cccc(S(=O)(=O)NC3=NCCCCC3)c2)c1C	?	?	11µM*	?	22µM*	-22%	7.3µM*	?	?	21%
